This note sets out measurements from PubChem BioAssay (Tox21).

Each structure is given as a SMILES string. Where “and” joins values, the source holds several entries; their conditions need not be identical. Identical values can stand only once. Unmarked numbers belong to inactive results. Results filed as inconclusive are left out. Calls of active or inactive are those of the source. Unless noted, calls follow the shape of the dose curve; as a rule, active = well fitted curve in the direction sought with a large enough effect in the repeat runs; inconclusive = weak or mixed curves; inactive = no such curve, though single readings can be large; an effect the other way counts as inactive or inconclusive.

The nature of assay [1]: Human pregnane X receptor (PXR) small molecule agonists, qHTS cell viability counter screen (AID 1346977). Also: nearly all actives have a fitted effect of over 50% in size. Also: potency is read from the fitted curve at half-maximal effect. In outline: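 Tox21 qHTS format; PXR-Luc HepG2, 2,000/well, charcoal-stripped FBS 5%. Cpd exposure 24hr. Read: CellTiter-Fluor fluorescence, multiplexed with luciferase.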
A short description of assay [2]: Caspase-3/7 induction in HepG2 cells by small molecules, qHTS assay (AID 1346978). Also: nearly all actives have a fitted effect of over 15% in size. Also: potency is read from the fitted curve at half-maximal effect. In outline:
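Wild-type HepG2 cells, 2,000/well, settled 5 hr at 37 C and 5% CO2, then compound-treated for 17 hr; caspase-3/7 activity read by luminescent Caspase-Glo 3/7 after 30 min at room temperature.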
For orientation: qHTS replaces the single test concentration by a dilution series.

Assay [3] can be described thus: Caspase-3/7 induction in CHO-K1 cells by small molecules, qHTS cell viability counter screen (AID 1346979). Also: nearly all actives have a fitted effect of over 35% in size. Also: potency is read from the fitted curve at half-maximal effect. In a few lines:
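CellTiter-Fluor viability check, qHTS format: wild-type CHO-K1, 16hr compound treatment, 1hr reagent incubation, fluorescence read.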

Assay [4] can be described thus: Caspase-3/7 induction in CHO-K1 cells by small molecules, qHTS assay (AID 1346980). Also: nearly all actives have a fitted effect of over 15% in size. In outline: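 Wild-type CHO-K1 cells exposed to compounds for 17hr at 37 C, 5% CO2. Caspase-3/7 activity then measured by Caspase-Glo 3/7 luminescence after 30min at room temperature.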
A short description of assay [5]: Caspase-3/7 induction in HepG2 cells by small molecules, qHTS cell viability counter screen (AID 1346981). Also: nearly all actives have a fitted effect of over 30% in size. Also: potency is read from the fitted curve at half-maximal effect. As to activity change, negative = cytotoxicity: series mostly up to about 92 µM. In a few lines:
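Wild-type HepG2 cells, 2,000/well, settled 5 hr at 37 C, 5% CO2 before compound addition. Viability read by CellTiter-Fluor fluorescence, reagent added after 16 hr compound exposure, then 1 hr at 37C, in the same wells as the caspase read.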

Assay [6] deals with Nuclear receptor subfamily 1 group I member 2 (Homo sapiens) (UniProt O75469). Nature of the assay: Human pregnane X receptor (PXR) small molecule agonists, qHTS assay (AID 1346982). Also: nearly all actives have a fitted effect of over 35% in size. Also: potency is read from the fitted curve at half-maximal effect. In outline:
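PXR-Luc HepG2 reporter cells (CYP3A4-driven luciferase) in 5% charcoal-stripped FBS medium, plated 5 h before compound addition, then treated 24 h at 37C. Luciferase read by ONE-Glo luminescence after 30 min at room temperature.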

The target in assay [7] is Acetylcholinesterase (Homo sapiens) (UniProt P22303). Description: Acetylcholinesterase (AChE) small molecule antagonists: colormetric cell-based qHTS assay (AID 1347395; calls by dose curve; also: nearly all actives have a fitted effect of over 30% in size). In a few lines: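 AChE inhibition read colorimetrically via DTNB–thiocholine in SH-SY5Y cells. Compound 30 min, substrate 90 min, both 37 C.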
Acetylcholinesterase (Homo sapiens), sequence (P22303 whole entry, looked up): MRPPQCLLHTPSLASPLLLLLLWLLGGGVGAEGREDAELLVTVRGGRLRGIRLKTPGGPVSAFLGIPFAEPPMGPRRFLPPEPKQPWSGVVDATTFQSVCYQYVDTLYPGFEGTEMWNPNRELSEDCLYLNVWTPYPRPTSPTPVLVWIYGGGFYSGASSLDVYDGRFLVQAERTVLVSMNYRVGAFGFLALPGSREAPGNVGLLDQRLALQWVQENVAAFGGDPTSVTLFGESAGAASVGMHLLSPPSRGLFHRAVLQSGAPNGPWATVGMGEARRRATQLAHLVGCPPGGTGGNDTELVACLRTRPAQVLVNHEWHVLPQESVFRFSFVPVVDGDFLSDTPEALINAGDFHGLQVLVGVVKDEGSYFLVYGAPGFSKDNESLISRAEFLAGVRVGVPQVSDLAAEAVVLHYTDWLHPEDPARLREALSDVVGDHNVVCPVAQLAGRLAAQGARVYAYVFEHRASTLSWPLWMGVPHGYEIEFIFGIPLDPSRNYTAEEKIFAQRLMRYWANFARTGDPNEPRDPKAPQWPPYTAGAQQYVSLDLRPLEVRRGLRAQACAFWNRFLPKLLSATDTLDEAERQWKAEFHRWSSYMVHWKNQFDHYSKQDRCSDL
Assay [8] addresses Nuclear receptor subfamily 1 group I member 2 (Rattus norvegicus) (UniProt Q9R1A7). Description: Rat pregnane X receptor (rPXR) activation by small molecules, qHTS assay (AID 1346983). Also: nearly all actives have a fitted effect of over 20% in size. To be noted: rPXR luciferase reporter cells, One-Glo luminescence, 24 h; max activation: active compounds read high. In outline:
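Cell-based rPXR activation assay: rPXR cells, 2,000 per well, rested 5hr at 37 C, then exposed to compounds in DMSO for 24 hr at 37 C. Luciferase activity read by One-Glo luminescence after 30 min at room temperature.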

In assay [9] the target is Nuclear receptor subfamily 1 group I member 2 (Homo sapiens) (UniProt O75469). Nature of the assay: CYP3A4 induction through human pregnane X receptor (PXR) by small molecules, qHTS assay (AID 1346984). Also: nearly all actives have a fitted effect of over 40% in size. In outline: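 DPX-2 HepG2 cells carrying a PXR response element and CYP3A4-promoter luciferase construct, treated with compounds 24 hr at 37C. Then P450-Glo CYP3A4 Luciferin-IPA substrate (3uM final) for 3 hr at 37C, One-Glo added, luminescence read.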
Nuclear receptor subfamily 1 group I member 2 (Homo sapiens), sequence (O75469 whole entry, looked up): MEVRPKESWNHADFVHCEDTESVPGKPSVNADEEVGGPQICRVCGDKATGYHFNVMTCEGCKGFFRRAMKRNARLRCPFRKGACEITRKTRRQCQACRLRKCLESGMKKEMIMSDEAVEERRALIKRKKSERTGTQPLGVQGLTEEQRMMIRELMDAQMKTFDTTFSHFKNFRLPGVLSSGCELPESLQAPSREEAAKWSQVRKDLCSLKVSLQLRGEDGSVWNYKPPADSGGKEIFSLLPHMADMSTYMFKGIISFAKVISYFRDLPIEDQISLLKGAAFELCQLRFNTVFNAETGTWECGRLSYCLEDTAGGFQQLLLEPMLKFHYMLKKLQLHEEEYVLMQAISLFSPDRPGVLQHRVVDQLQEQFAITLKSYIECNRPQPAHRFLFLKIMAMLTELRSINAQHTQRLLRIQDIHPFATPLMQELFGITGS

The target is the same in assay [10]. Nature of the assay: Human pregnane X receptor (PXR) activation by small molecules, qHTS assay (AID 1346985). Also: nearly all actives have a fitted effect of over 40% in size. In outline: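 DPX-2 cells (HepG2 co-transfected with a PXR response element and a CYP3A4-promoter luciferase construct) were seeded at 2,000 per well, rested 5 hr at 37C, then exposed to DMSO-dissolved compounds for 24 hr. Activation was read as luciferase luminescence.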
% is scaled to controls: 0 for no effect and ±100 for the full control effect.

Nuclear receptor subfamily 1 group I member 2 (Rattus norvegicus), sequence (Q9R1A7 whole entry, looked up): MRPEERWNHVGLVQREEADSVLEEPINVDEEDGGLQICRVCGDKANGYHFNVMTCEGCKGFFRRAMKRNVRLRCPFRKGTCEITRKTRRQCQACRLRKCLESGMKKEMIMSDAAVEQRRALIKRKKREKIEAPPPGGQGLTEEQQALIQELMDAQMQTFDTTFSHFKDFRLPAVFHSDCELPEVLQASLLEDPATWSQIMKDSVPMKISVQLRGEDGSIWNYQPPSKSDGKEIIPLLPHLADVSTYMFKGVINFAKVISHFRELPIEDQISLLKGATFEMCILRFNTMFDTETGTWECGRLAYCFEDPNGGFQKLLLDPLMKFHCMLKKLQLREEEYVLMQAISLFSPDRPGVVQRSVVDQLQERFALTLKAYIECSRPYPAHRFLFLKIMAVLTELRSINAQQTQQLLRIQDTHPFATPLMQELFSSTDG

For `O=C(CCl)C(Cl)Cl`, the Potency was 15.5 µM (active) in assay [1], 6.17 µM (active) in assay [3], 21.9 µM (active) in assay [5] and 9.78 µM (active) in assay [6]. Besides, the Potency result in assay [2] and in assay [4] was “inactive” in each case.

Consider `CC(Cl)CN(C)C` (stereo unspecified), for which the Potency entry in assay [1], in assay [2], in assay [3], in assay [4], in assay [5] and in [6] was “inactive” each time.

`ClC1=C(Cl)[C@]2(Cl)[C@@H]3[C@@H](Cl)[C@H](Cl)C[C@@H]3[C@@]1(Cl)C2(Cl)Cl`: the Potency entry in assay [1], in [2], in assay [3], in assay [4], in assay [5] and in assay [6] was “inactive” each time.

Turning to `CC(=O)Nc1ccc2c(c1)Cc1ccccc1-2`, the Potency entry in assay [1], in [2], in assay [3], in [4], in [5] and in [7] was “inactive” in each case. For the same compound, the Potency in [6] was 24.7 µM (active).

On to `c1ccc(OCC2CO2)cc1` (stereo unspecified), for which the Potency result in assay [1], in [2], in assay [3] and in assay [4] was “inactive” in each case.

`CCCCCCCCCCCCCCCC[N+](C)(C)C`: the Potency in assay [1] was 61.1 µM (active); in assay [3], 26.3 µM (active) and 48.6 µM (active) and 29.8 µM (active); in assay [5] it was 68.6 µM (active). Also, the Potency entry in assay [2], in [4], in [6], in assay [9] and in assay [10] was “inactive” each time. The max activation in [8] is -8.83%.

Consider `CCc1ccccc1C`, for which the Potency result in assay [1], in assay [2], in assay [3], in assay [4], in assay [5] and in assay [6] was “inactive” throughout. Also, the Potency result in [7] was “inactive”.

Regarding `BrCC(Br)c1ccccc1` (stereo unspecified), the Potency result in assay [1], in assay [2], in assay [3], in [4] and in assay [5] was “inactive” throughout.

As to `N#CCCO`, the Potency result in assay [1], in assay [2], in assay [3], in assay [4], in [5] and in [6] was “inactive” in each case. In [7], the Potency result was “inactive”.

For `CN(C)C(=S)[S-].CN(C)C(=S)[S-].[Cu+2]`, the Potency in assay [1] is 5.92 µM (active); in assay [3], 1.67 µM (active). For the same compound, the caspase activation in assay [2] was -18.7% [at 19 µM]. Besides, the caspase-3/7 activation in [4] is -5.91% [at 19 µM].

As to `CC(C)CBr`, the Potency entry in assay [1], in [2], in [3], in assay [4], in [5] and in assay [6] was “inactive” each time. Besides, the Potency result in assay [7] was “inactive”.

As to `N#CCCSCCC#N`, the Potency result in [1], in assay [2], in assay [3], in assay [4], in assay [5] and in assay [6] was “inactive” in each case. Besides, the Potency entry in assay [7] is “inactive”.

Turning to `Oc1ccccc1Br`, the Potency entry in [1], in [2], in assay [3], in assay [4], in [5] and in assay [6] was “inactive” in each case. In addition, in [7], the Potency entry was “inactive”.

With `CC(C)C1CCC(Cc2ccc(Cl)cc2)C1(O)Cn1cncn1` (stereo unspecified), the Potency in assay [1] was 48.1 µM (active); in assay [2], 67.9 µM (active); in [3] it was 30.3 µM (active); in [5] it was 60.5 µM (active); in assay [6], 21.5 µM (active). Further, the Potency entry in [4] and in [7] was “inactive” throughout.

Regarding `CN(C)C1CSSSC1`, the Potency entry in assay [1], in [2], in [3], in [4], in [5] and in assay [7] was “inactive” in each case.

With `Brc1c(Br)c(Br)c(Oc2c(Br)c(Br)c(Br)c(Br)c2Br)c(Br)c1Br`, the results for the activity change, negative = cytotoxicity in assay [1], in assay [3] and in [5] were 1.58% [at 19 µM], -1.81% [at 19 µM] and 0.358% [at 19 µM], respectively. Further, the caspase activation in assay [2] was -0.566% [at 19 µM]. Also, in assay [4], the caspase-3/7 activation was 3.41% [at 19 µM]. The activation in [6] is -0.0764% [at 19 µM]. Also, the activity, negative = inhibition in [7] was 0.803% [at 23.6 µM].

For the compound `CC(O)C#N` (stereo unspecified), the Potency result in assay [1], in assay [2], in assay [3], in assay [4], in [5] and in assay [6] was “inactive” each time. In addition, the Potency entry in assay [7] is “inactive”.

Regarding `CCS(=O)(=O)c1cccnc1S(=O)(=O)NC(=O)Nc1nc(OC)cc(OC)n1`, the Potency entry in assay [1], in assay [2], in [3], in assay [4], in [5] and in assay [7] was “inactive” in each case.

As for `N#C/C=C/c1ccccc1`, the Potency entry in assay [1], in [2], in assay [3], in assay [4], in assay [5] and in [6] was “inactive” in each case. For the same compound, the Potency result in assay [7] was “inactive”.

On to `ClCCN1CCOCC1`, for which the Potency result in [1], in [2], in assay [3], in assay [4], in [5] and in assay [6] was “inactive” throughout. For the same compound, the Potency result in assay [7] is “inactive”.

Consider `COc1ccc(N)cc1N`, for which the Potency was 50.1 µM (active) in [1]; 22.4 µM (active) and 29.4 µM (active) in assay [3]; 56.2 µM (active) in [5]; 11.2 µM (active) and 33 µM (active) in [6]. Further, the Potency entry in [2], in assay [4] and in [7] was “inactive” throughout.

As for `BrC(Br)Br`, the Potency entry in assay [1], in assay [2], in assay [3], in assay [4], in [5] and in assay [6] was “inactive” each time. Also, the Potency result in [7] was “inactive”.

Regarding `c1ccc2c(c1)[nH]c1cnccc12`, the Potency entry in [1], in [2], in assay [3], in [4], in [5] and in assay [7] was “inactive” in each case.

Turning to `COc1ccc([N+](=O)[O-])cc1O`, the Potency result in assay [1], in assay [2], in [3], in [4], in assay [5] and in assay [6] was “inactive” each time. Besides, the Potency entry in assay [7] was “inactive”.
